Measured values: ChEMBL document CHEMBL3988442, “University of Dundee, Small-Polar-MMV Screening Library” (2021)
The whole screen tested about 48,000 compounds, of which about 13,000 (27%) showed an effect of 50% or more. Some of the results follow.

System: Wolbachia pipientis
Experiment: Anti-Wolbachia Cell-Based Screen
Assay type: functional
Design: scale not given: in the data most compounds retested in dose-response had high values
Conditions: 5 µM

Structure (SMILES) | Percent Effect [%]
Cc1cnc(N2CCC3(CCN(Cc4csc(C)n4)C3=O)C2)nc1.O=C(O)C(F)(F)F (stereo not drawn) | 101.3
COc1ccc(-c2nc3c([nH]2)CCNC3C(=O)O)c2ccccc12 (stereo not drawn) | -1.412
COc1ccc(CNc2nnc(CC(C)(C)C)o2)cc1C#N | -29.2
CS(=O)(=O)N1CCC(C(=O)N2CCC(Cn3cccn3)CC2)CC1 | -10.97
CC(C)Cn1cncc1CNC1CCCNC1 (stereo not drawn) | 2.5
Cc1nc(C)n(C2CCCN(C(=O)Cc3cccnc3)C2)n1 (stereo not drawn) | -7.777
Clc1ccc(OCCc2cc(C3CCN(c4ncccn4)C3)n[nH]2)cc1 (stereo not drawn) | 119.6
Cc1ccc(CNC(=O)NC2CCN(CC(F)F)CC2)cc1 | -0.1084
CN(C)C(=O)[C@]12CCCN(CC3CC3)C[C@H]1CN(c1ccccn1)C2.O=C(O)C(F)(F)F.O=C(O)C(F)(F)F | 89.5
CC(C)N(C)Cc1ncn2c1CN(S(=O)(=O)c1cccs1)CCC2.O=C(O)C(F)(F)F | 2.779
CC(CN1CCN(C)CC1)NC(=O)c1cc(Cl)c2c(c1)OCO2 (stereo not drawn) | -52.56
Cc1noc(CN2CCC(c3ccnn3CCO)CC2)n1 | -5.622
CNC(=O)[C@@H]1COC[C@H]2CN(C(=O)c3ccc(OC)cc3)C[C@H]21 | -23.66
CCCS(=O)(=O)N1CCN(c2cc(-n3cccc3)nc(C)n2)CC1 | 64.17
CSCc1noc(Cn2ncn3cccc3c2=O)n1 | 40.19
CSC1(CNC(=O)NC(C)c2ccc(F)cc2)CCOCC1 (stereo not drawn) | -5.884
CCOC(=O)C1CSCCN1C(=O)c1ccc(-n2nc(C)cc2C)cc1 (stereo not drawn) | 16.86
CSc1nc2cc(C)n(CC(=O)N3CCCC3)c2c(=O)n1CC(C)C | 4.703
Cc1ncnc2c1CCN(C(=O)c1ccoc1)CC2 | -3.432
O=C(CCc1ccccc1)NCC1CCN(Cc2ccccc2)CC1 | 111.4
CCn1c(Cn2cncn2)nnc1C1CCN(C(=O)CCSC)CC1 | 0.8054
CCC(NS(=O)(=O)c1ccc(C(=O)NC2CC2)cc1)c1ccnn1C (stereo not drawn) | -9.031
N#Cc1c(N2CCN(CC3CCOC3)CC2)nc2ccccn12 (stereo not drawn) | -4.336
Cc1ncccc1NC(=O)[C@@H]1C[C@@H]2CCN(Cc3cccs3)C[C@H]2O1.O=C(O)C(F)(F)F.O=C(O)C(F)(F)F | -1.319

Structure (SMILES) | Percent Effect [%]
O=C(O)c1ccnc(-c2ccnc(NCCc3ccc(F)cc3)n2)c1 | -8.109
Cc1occc1C(=O)N(CCN(C)C)Cc1ccccn1 | -8.298
CN(CCOc1cccc(CNS(C)(=O)=O)c1)C1CCOCC1 | -5.968
COc1cc(CCC(=O)N2CCC(c3cc4nccnc4[nH]3)CC2)on1 | 109.8
CCOc1ccc(S(=O)(=O)Nc2cnc(OC)nc2OC)cc1 | -50.06
CNC(=O)[C@H]1CC[C@@H]2[C@@H](CCN2CCOCc2ccccc2)O1.O=C(O)C(F)(F)F | 2.484
O=C1CC[C@@H]2[C@@H](CCN2C(=O)C2CCOCC2)N1CC1CC1 | -4.769
O=C(C1CCCO1)N1CCC(c2nc(-c3ccccc3)n[nH]2)CC1 (stereo not drawn) | -16.11
Cc1cc(C(=O)NCC2Cn3nnc(C)c3CO2)no1 (stereo not drawn) | 3.49
Cc1ccccc1CN1CCN(Cc2nccn2C)CC1 | -1.21
Cc1ccc(=O)n(CC2(O)CCN(Cc3ccoc3)CC2)n1 | 91.7
CCN(CC)c1nc(O)cc(C(C)n2ncc3ccccc3c2=O)n1 (stereo not drawn) | 150.9
CCOCC1CN(Cc2cnn(C)c2)Cc2nn(C)cc21.O=C(O)C(F)(F)F (stereo not drawn) | -12.04
CCN(C)c1ncnc2c1CCN(Cc1ccoc1)CC2 | 5.87
Cn1cccc1CN1CCC2(CC1)CCN(C(=O)c1cnccn1)CC2.O=C(O)C(F)(F)F | 3.989
O=C1NC2(CCN(C/C=C/c3ccccc3)CC2)CC1c1ccccc1 (stereo not drawn) | 1.619
O=S(=O)(c1ccc(F)cc1)N1CCN(CCCn2ccnc2)CC1 | 9.586
CCOc1nc2cnccc2n(CC(=O)NCc2ccc(C)cc2)c1=O | 143.1
CC(C)(C)C(=O)N1CC(=O)N(Cc2ccco2)CC(O)C1 (stereo not drawn) | 96.28
COC(=O)N1CCC(c2nnc(Cn3ccnc3)n2C)CC1 | 110.5
CN1CCOC(CNCc2coc(-c3ccc(Cl)cc3)n2)C1 (stereo not drawn) | 81.44
O=c1ccc(-c2cccs2)nn1CN1CCCCCC1 | 6.119
CCN(Cc1cnn(C)c1)C(=O)c1ccccc1O | -0.8063
COCC(=O)N1CCCC1c1nccnc1Nc1ncccn1 (stereo not drawn) | 112.6
